# PubChem BioAssay (Tox21)
# Records with an inconclusive call do not appear. Values without a mark were called inactive. Calls of active or inactive are those of the source. Calls follow the shape of the dose curve; as a rule, active = well fitted cell-killing curve with a large enough effect in the repeat runs; inconclusive = weak or mixed curves, or effect the other way; inactive = flat fitted curve, though single readings scatter.
# Test: qHTS assay to identify small molecule antagonists of the retinoid acid receptor (RAR) signaling pathway - cell viability counter screen (AID 1159551); also: nearly all actives have a fitted effect of over 35% in size
# Conditions: C3RL4 cells viability, ATP luminescence (CellTiter-Glo), 6 h; series mostly up to 92.4 µM; activity change, negative = cytotoxicity: at the top concentration
# Text: U.S. Tox21 Program National Center for Advancing Translational Sciences [NCATS] NIH Chemical Genomics Center [NCGC] U.S. Environmental Protection Agency [EPA] National Institutes of Environmental Health Sciences [NIEHS] National Toxicology Program [NTP] U.S. Food and Drug Administration [FDA] Tox21 Assay Overview: All-trans Retinoic acid (atRA) is the potent natural metabolite of retinol and plays an important role in normal embryonic development and maintenance of cellular phenotype in adult animals. atRA is the activating ligand for the retinoic acid receptors (RARs) which form heterodimers with retinoid X receptors (RXRs) on the retinoic acid response element (RARE). Through activation of the RAR/RXRs nuclear receptors, atRA regulates the transcription of a large number of protein-coding genes and regulatory RNAs. Intracellular levels of atRA are controlled by the retinol signaling pathway (RSP) that regulates the biosynthesis and catabolism of atRA to maintain physiological levels. Chemicals that interfere with the RSP can cause abnormal intracellular levels of atRA and therefore are potential developmental toxicants. To assess compounds for the potential adverse effect on embryonic development through interfering with retinol signaling, a cell-based RARE luciferase reporter gene assay was used. C3RL4 cell line (OARSA/CFSAN/FDA, Laurel, MD) was used to screen Tox21 10K compound library for identifying inhibitors of the RSP. Also cytotoxicity was assessed by determining the viability of cells based on the quantitation of ATP.
# Tox21 Assay Protocol Summary: C3RL4 cells were seeded at 1,000/well in 4 uL of assay medium into white solid 1,536-well tissue culture plates (Greiner Bio-One North America Inc. Monroe, NC) using a Multidrop Combi (Thermo Scientific, Waltham, MA) dispenser. After incubation at 37 C and 5% CO2 for an overnight, 23 nL of compounds dissolved in DMSO, positive control or DMSO only were transferred by a Pintool station (Kalypsys, San Diego, CA). One ul of 1 uM (final concentration) of Retinol was added right after the compound addition by using a Flying Reagent Dispenser (FRD) (Aurora Discovery, San Diego, CA). After 6 hr incubation at 37 C and 5% CO2, 5 uL of CellTiter-Glo reagent (Promega Corporation, Madison, WI) was added to each assay plate using an FRD. Luminescence was quantified on a ViewLux plate reader (PerkinElmer, Waltham, MA) after 30 min incubation at room temperature.
# % is scaled to controls: 0 for no effect and ±100 for the full control effect; potency is read from the fitted curve at half-maximal effect.
Structure (SMILES),"activity change, negative = cytotoxicity",Potency
CCCCCC[C@@H](O)C/C=C\CCCCCCCC(=O)O,-0.417%,
CC(CC1c2ccccc2CCc2ccccc21)CN(C)C (stereo not given),0.43% [at 42.5 µM],
C=COCC(C)C,-0.0922%,
O=C(Nc1cccc2c(=O)cc(-c3nn[nH]n3)oc12)c1ccc(OCCCCc2ccccc2)cc1,-1.96% [at 42.5 µM],
CCN(CC)CCNC(=O)COc1ccc(OC)cc1,-0.937% [at 42.5 µM],
CCOC(=O)c1ccccc1C(=C1C=C(Br)C(=O)C(Br)=C1)c1cc(Br)c(O)c(Br)c1,2.28% [at 42.5 µM],
CN1C(C(=O)Nc2ccccn2)=C(O)c2sccc2S1(=O)=O,-0.968% [at 42.5 µM],
CCC(C)COC(C)=O (stereo not given),-1.28%,
CC(C)=CCC/C(C)=C/CC/C(C)=C/CCC(=O)OC/C=C(\C)CCC=C(C)C,-0.216% [at 42.5 µM],
C=C(C)C(=O)OCCOCCOC(=O)C(=C)C,0.438%,
Cc1ccc2c(Br)cc(Br)c(O)c2n1,9.22% [at 42.5 µM],
CC(C)(C)C(=O)C(=O)O,0.0887%,
O=C(O)CCc1nc(-c2ccccc2)c(-c2ccccc2)o1,0.382% [at 42.5 µM],
O=C1NC(=O)c2cc([N+](=O)[O-])ccc21,2.69%,
Nc1nnc(-c2ccc([N+](=O)[O-])o2)o1,-2.82%,
O=C(OC(=O)c1ccccc1)c1ccccc1,1.11%,
N#CCc1ccc(Cl)cc1Cl,1.06%,
O=C1c2ccccc2C(=O)N1CCc1noc(-c2ccc(CN3CCCCCC3)s2)n1,-0.116%,
Clc1ccc(Nc2nnc(Cc3ccncc3)c3ccccc23)cc1,7.19% [at 42.5 µM],
O=[N+]([O-])c1ccc(O/N=C/c2cc(Br)c(O)c(Br)c2)c([N+](=O)[O-])c1,-8.11%,

Structure (SMILES),"activity change, negative = cytotoxicity",Potency
CC1=Nc2ccc3ccccc3c2C1(C)C,-1.61%,
O=Cc1c2ccccc2c(Cl)c2ccccc12,-0.409% [at 42.5 µM],
COC(=O)CCS,3.1%,
CCCCCC[C@@H](O)C/C=C\CCCCCCCC(=O)OCC(O)CO (stereo not given in full),-0.78%,
CCCCC(CC)CN (stereo not given),-2.17%,
CCCCC(CC)COP(=O)(O)O (stereo not given),-1.28%,
CCCC(=O)C(=O)O,0.727%,
O=c1cc(-c2ccccc2)oc2ccc3ccccc3c12,,24.3 µM (active)
Nc1ccc(N=Nc2ccccc2)c(N)c1,-6.95%,
CN1CCCC(CC2c3ccccc3Sc3ccccc32)C1 (stereo not given),-1.48% [at 42.5 µM],
O=c1[nH]c2ccc(Cl)cc2o1,-0.469%,
CCCCCCCCCCC(=O)O,-3.28%,
CN1C(=O)c2ccccc2C1=O,0.717%,
Cc1cc(C)c(N)cc1C,0.0032%,
CN(C)CCC=C1c2ccccc2C=Cc2ccccc21,-3.25% [at 42.5 µM],
C(=C\c1ccccc1)/c1ccccc1,9.31%,
O=C=Nc1ccc(Cl)c(Cl)c1,0.228%,
CC(=O)N/N=C/c1ccc([N+](=O)[O-])o1,-0.531% [at 42.5 µM],
Cc1cccc(O)c1N,-9.14%,
Cc1cccc(N(C)C(=S)Oc2ccc3c(c2)CCC3)c1,1.05% [at 42.5 µM],
